The values that follow come from PubChem BioAssay (EPA / NIEHS).

Inconclusive results are not listed. The source made the active and inactive calls. How the source made its calls, unless noted: active means hit-call score of the fitted dose curve at least 0.9, where 1 is the maximum; inactive means score below 0.9.

The nature of experiment [1]: Tanguay_ZF_120hpf_CRAN: Oregon State University Tanguay Lab 120 Hour Post-fertilization zebrafish Assay for Craniofacial Malformation (AID 2284397). In outline: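 Scoring of craniofacial malformation as a binary endpoint was done at 120 hpf by brightfield microscopy and was not done in dead embryos. Exposure was static, starting at 6 hpf, in dechorionated wild-type embryos held singly at 28C with 0.64% DMSO final.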

Experiment [2] is described as follows: Tanguay_ZF_120hpf_AXIS: Oregon State University Tanguay Lab 120 Hour Post-fertilization zebrafish Assay for Axial Malformation (AID 2284398). In outline: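 Scoring was binary (present or absent) for body-axis defects, judged by brightfield imaging at 120 hpf in surviving larvae. Exposure was static at 28C from 6 hpf in chorion-free 5D wild-type embryos, with 0.64% DMSO vehicle.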

Experiment [3] is described as follows: Tanguay_ZF_120hpf_MORT: Oregon State University Tanguay Lab 120 Hour Post-fertilization zebrafish Assay for Mortality (AID 2284399). In outline: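 Mortality, recorded present/absent via brightfield imaging at 24 and 120 hpf, in 5D zebrafish embryos exposed statically from 6 hpf after pronase chorion removal. Exposure at 28C, 0.64% DMSO vehicle, DMSO baseline.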

Experiment [4] can be described thus: Tanguay_ZF_120hpf_EDEM: Oregon State University Tanguay Lab 120 Hour Post-fertilization zebrafish Assay for Edema Malformation (AID 2284400). The procedure, abridged:
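Edema recorded as a binary endpoint under brightfield at 120 hpf, excluding embryos that died. Exposure was static, sealed, 28C, from 6 hpf in dechorionated wild-type larvae, final DMSO 0.64%, DMSO as baseline.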

Experiment [5] is described as follows: Tanguay_ZF_120hpf_BRN: Oregon State University Tanguay Lab 120 Hour Post-fertilization zebrafish Assay for Brain Region Malformation (AID 2284402). In outline: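 Binary brightfield scoring of brain malformation at 120 hpf in 5D wild-type larvae, chorion removed with pronase at 4 hpf. Static exposure began at 6 hpf, 28C, sealed plates, DMSO 0.64% (vol/vol) as vehicle baseline.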

A short description of experiment [6]: Tanguay_ZF_120hpf_TCHR: Oregon State University Tanguay Lab 120 Hour Post-fertilization zebrafish Assay for Touch Responsive (AID 2284403). In outline:
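Binary touch-response calls are made at 120 hpf in 5D wild-type zebrafish larvae. These larvae were dechorionated with pronase and exposed singly from 6 hpf in sealed, dark plates at 28 °C with 0.64% DMSO final; dead embryos are excluded.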

Experiment [7] can be described thus: Tanguay_ZF_120hpf_ANY: Oregon State University Tanguay Lab 120 Hour Post-fertilization zebrafish Assay for Any Mortality and Malformation (AID 2284404). In outline: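 Dechorionated Tropical 5D wild-type embryos, one per well from 6 hpf, static exposure in sealed, dark plates at 28C until 120 hpf, 0.64% DMSO final. Brightfield scoring of mortality and malformations as binary presence/absence, pooling 13 morphology endpoints.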

A short description of experiment [8]: CCTE_Padilla_ZF_Score.Swim_bladder: CCTE's 144 Hour Post-fertilization zebrafish Assay Score for Swim Bladder Malformation, Padilla Lab (AID 2284408). The procedure, abridged:
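Swim bladder inflation scored at 6 dpf by two blinded observers under a stereo microscope. Exposure ran from 6–8 hpf in sealed wells of 10% Hanks' at 26C, with rinsing at 5 dpf; DMSO served as baseline.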

Experiment [9] is described as follows: CCTE_Padilla_ZF_Score.Position: CCTE's 144 Hour Post-fertilization zebrafish Assay Score for Position, Padilla Lab (AID 2284409). In outline: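 Wild-type zebrafish embryos (with chorions) exposed singly from 6–8 hpf in sealed wells of Hanks' solution at 26C, rinsed at 5 dpf. At 6 dpf, blinded assessors scored abnormal water-column position by brightfield stereomicroscopy, relative to DMSO.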

A short description of experiment [10]: CCTE_Padilla_ZF_Score.Living: CCTE's 144 Hour Post-fertilization zebrafish Assay Score for Viability, Padilla Lab (AID 2284410).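 Further: larval death at 6 dpf judged by absent heartbeat or coagulation.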 In outline: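 Mortality at 6 dpf, judged as absent heartbeat or coagulation by two blinded observers, after sealed static exposure beginning at 6–8 hpf at 26C. Larvae were rinsed free of chemical at 5 dpf, and activity was fitted relative to DMSO.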

Experiment [11] in a line: CCTE_Padilla_ZF_Score.General: CCTE's 144 Hour Post-fertilization zebrafish Assay Score for General Malformation, Padilla Lab (AID 2284411). The procedure, abridged: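 Malformation, death and hatching were scored at 6 dpf by two blinded observers under a stereo microscope. Embryos were dosed singly from 6-8 hpf in sealed plates of 10% Hanks' at 26C and rinsed on 5 dpf; DMSO baseline.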

In the next experiment the test system is TTR (gene 7276). Description: CCTE_GLTED_hTTR_0.5uM: CCTE's human Transthyretin (hTTR) Inhibition Assay, with 0.5uM TTR, Great Lakes Toxicology and Ecology Division (GLTED) Lab (AID 2284320). In outline:
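Probe (ANSA) displacement from 0.5 uM human transthyretin was followed by fluorescence (ex 380, em 475) after a 2 h incubation with chemical. Activity was scored as signal loss and fitted positively relative to DMSO.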

Experiment [12] can be described thus: CCTE_Mundy_HCI_iCellGluta_NOG_NeuronCount: CCTE's Neurite Outgrowth Assay in iCellGluta cells for Neuron Count, Mundy Lab (AID 2284340; active means hit-call score of the fitted dose curve at least 0.9, where 1 is the maximum;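 further: cells fixed about 48 h after compound addition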). In outline:
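Neuron count read by automated high-content imaging of Hoechst 33342 and betaIII-tubulin/Alexa Fluor-488 labelling in human iPSC glutamatergic neurons. Activity fitted relative to DMSO.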

A further experiment concerns SERPINA7 (gene 6906). Put plainly: CCTE_GLTED_hTBG: CCTE's human Thyroxine-binding Globulin (TBG) Inhibition Assay, Great Lakes Toxicology and Ecology Division (GLTED) Lab (AID 2284343; active means hit-call score of the fitted dose curve at least 0.9, where 1 is the maximum;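 further: active chemicals lower fluorescence versus DMSO baseline by displacing probe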). In outline: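 Fluorescence (ex 380/em 475) reports ANSA displaced from human TBG after a 2 h incubation with test chemical, without cells. Loss of signal indicates displacement, with DMSO serving as baseline.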

Experiment [13] is described as follows: CCTE_Padilla_ZF_Score.Edema: CCTE's 144 Hour Post-fertilization zebrafish Assay Score for Edema Malformation, Padilla Lab (AID 2284406). In outline:
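Edema scored at 6 dpf by two blinded observers under a stereo microscope, in single outbred wild-type larvae exposed from 6-8 hpf in sealed wells (Hanks', 26C, 14:10 h light) and chemical-free after a 5 dpf rinse.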

A short description of experiment [14]: CCTE_Padilla_ZF_Score.Spine: CCTE's 144 Hour Post-fertilization zebrafish Assay Score for Spine Malformation, Padilla Lab (AID 2284407). In outline:
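Spine malformation scored at 6 dpf by two independent blinded observers under stereomicroscope, after static sealed exposure from 6–8 hpf at 26C in Hanks' solution with rinse on 5 dpf. Positive-direction fit against DMSO control.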

For the molecule `OCC(F)(F)C(F)(F)C(F)(F)CO`, the outcome in experiment [1], in experiment [2], in experiment [3], in experiment [4], in experiment [5] and in experiment [6] was inactive. The outcome in experiment [7], in experiment [8], in experiment [9], in experiment [10] and in experiment [11] was inactive.

Broadly, the AC50 is the concentration giving half of the maximal activity seen. Regarding `O=C(Cl)C(F)(F)C(F)(F)C(F)(F)C(F)(F)C(F)(F)C(F)(F)C(F)(F)F`, the AC50 in the experiment on TTR (gene 7276) is 0.599 µM (active). Moreover, the outcome in experiment [8], in experiment [9], in [10] and in [11] was inactive.

Take `COC(F)(C(F)F)C(F)(F)F` (configuration not stated): the call in experiment [1], in experiment [2], in experiment [3], in [4], in experiment [5] and in experiment [6] was inactive. The result in experiment [7], in experiment [8], in [9], in [10] and in experiment [11] was inactive.

As for `FC(F)(F)C(F)(F)C(F)(F)CC1CO1` (configuration not stated), the molecule was called inactive in [1], in experiment [2], in [3], in [4], in experiment [5] and in experiment [6]. For the same molecule, the molecule was called inactive in [7], in experiment [8], in experiment [9], in experiment [10] and in [11].

Turning to `NC(O)(C(F)(F)F)C(F)(F)F`, the call in experiment [12], in experiment [1], in experiment [2], in experiment [3], in [4] and in experiment [5] was inactive. Besides, the molecule was called inactive in experiment [6], in experiment [7], in experiment [8], in experiment [9] and in experiment [10]. In experiment [11], the AC50 is 85 µM (active).

For `FC(F)(F)C(F)(F)C(F)(F)C(F)(F)C(F)(F)C(F)(F)CC[Si](Cl)(Cl)Cl`, the outcome in [1], in experiment [2], in experiment [3], in [4], in [5] and in [6] was inactive. For the same molecule, the result in experiment [7] was inactive.

On to `O=C(c1ccccc1)c1ccc(O)cc1O`, for which the AC50 in the experiment with SERPINA7 (gene 6906) was 9.12 µM (active). Moreover, the molecule was called inactive in [11].

Consider `O=C(Cl)C(F)(F)C(F)(F)C(F)(F)C(F)(F)C(F)(F)C(F)(F)F`, for which the results for the AC50 (in the experiment on TTR (gene 7276); in experiment [13]; in experiment [11]) were 0.685 µM (active), 76.8 µM (active) and 76.8 µM (active), respectively. The outcome in experiment [8], in experiment [9] and in experiment [10] was inactive.

Consider `CC(C)CCCC(C)CCO` (configuration not stated), for which the molecule was classed as inactive in [11].

As for `OC(O)C(F)(F)C(F)(F)F`, the call in [1], in experiment [2], in experiment [3], in experiment [4], in [5] and in experiment [6] was inactive. Also, the outcome in experiment [7], in experiment [8], in [9], in experiment [10] and in experiment [11] was inactive.

For `OCCCC(F)(F)C(F)(F)C(F)(F)C(F)(F)C(F)(F)C(F)(F)C(F)(F)C(F)(F)F`, the outcome in [12], in experiment [1], in experiment [2], in experiment [3], in [4] and in [5] was inactive. The call in experiment [6], in experiment [7], in experiment [14], in experiment [8], in experiment [9] and in [10] was inactive. For the same molecule, in experiment [11], the outcome was inactive.

Turning to `OCC(O)CC(F)(F)C(F)(F)C(F)(F)C(F)(F)F` (configuration not stated), the result in [1], in experiment [2], in [3], in experiment [4], in [5] and in [6] was inactive. Besides, the molecule was classed as inactive in [7], in [8], in [9], in [10] and in experiment [11].

In the case of `OCC(O)CC(F)(F)C(F)(F)C(F)(F)C(F)(F)C(F)(F)C(F)(F)C(F)(F)C(F)(F)F` (configuration not stated), the AC50 in [1] was 6.76 µM (active); in experiment [2], 6.61 µM (active); in experiment [4], 5.23 µM (active); in experiment [7], 5.14 µM (active); in experiment [8] it was 6.73 µM (active); in experiment [9], 17.6 µM (active). In addition, the results for the AC50 in [10] and in experiment [11] were 17.7 µM (active) and 11.8 µM (active), respectively. For the same molecule, the call in experiment [3], in [5] and in experiment [6] was inactive.

With `CCC(Cc1c(I)cc(I)c(N)c1I)C(=O)O` (configuration not stated), the AC50 in the experiment with SERPINA7 (gene 6906) was 43.1 µM (active).

`CCN(CCO)S(=O)(=O)C(F)(F)C(F)(F)C(F)(F)C(F)(F)C(F)(F)C(F)(F)C(F)(F)C(F)(F)F`: the molecule was classed as inactive in experiment [12], in [1], in experiment [2], in [3], in experiment [4] and in [5]. Also, the call in experiment [6], in experiment [7], in experiment [14], in experiment [8], in [9] and in experiment [10] was inactive. The molecule was called inactive in experiment [11].

Turning to `CO[Si](C)(CCC(F)(F)C(F)(F)C(F)(F)C(F)(F)C(F)(F)C(F)(F)F)OC`, the outcome in experiment [1], in experiment [2], in [3], in [4], in [5] and in [6] was inactive. Further, the molecule was classed as inactive in experiment [7], in experiment [8], in [9], in [10] and in experiment [11].
